According to PubChem BioAssay (NCATS):
Inconclusive results are not listed. Calls of active or inactive are those of the source. Unless noted, the call rests on the fitted dose curve; in most records, active means well fitted curve in the direction sought with a large enough effect; inconclusive means small, poorly fitted or top-dose-only effect, or another doubt; inactive means no such curve, though single readings can be large; an effect the other way counts as inactive or inconclusive.

Legend:
[1] = P-glycoprotein substrates identified in KB-8-5-11 adenocarcinoma cell line, qHTS therapeutic library screen (AID 1346987); further: potency means the concentration at half of the fitted maximal effect; nearly all actives have a fitted effect of over 65% in size
Outline: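 KB-8-5-11, a colchicine-selected P-gp-overexpressing KB-3-1 subline, was grown without colchicine for the assay. Cells were seeded at 500 cells/well, dosed in concentration-response and incubated 72 h at 37 degree C, 5% CO2. Viability was read by CellTiter-Glo luminescence.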

[2] = system: Zika virus NS2B-NS3 protease (linked construct); test: Primary screen NINDS Rhodamine qHTS for Zika virus inhibitors (AID 1347160); further: nearly all actives have a fitted effect of over 55% in size
Outline: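 Kinetic fluorescence (Ex 480 nm, Em 540 nm) over 15 min with 1.5 microM Rhodamine110 peptide and 25 nM linked protease.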

[3] = biological target: Cytochrome P450 2D6 (Homo sapiens) (UniProt P10635); test: Cytochrome P450 family 2 subfamily D member 6 (CYP2D6) small molecule antagonists: luciferase biochemical (cell-free) qHTS assay (AID 1645840; active means well fitted curve in the direction sought with a large enough effect in the repeat runs; an effect the other way counts as inactive or inconclusive; further: potency means the concentration at half of the fitted maximal effect; nearly all actives have a fitted effect of over 55% in size)
Cytochrome P450 2D6 (Homo sapiens), sequence (P10635 whole entry, looked up): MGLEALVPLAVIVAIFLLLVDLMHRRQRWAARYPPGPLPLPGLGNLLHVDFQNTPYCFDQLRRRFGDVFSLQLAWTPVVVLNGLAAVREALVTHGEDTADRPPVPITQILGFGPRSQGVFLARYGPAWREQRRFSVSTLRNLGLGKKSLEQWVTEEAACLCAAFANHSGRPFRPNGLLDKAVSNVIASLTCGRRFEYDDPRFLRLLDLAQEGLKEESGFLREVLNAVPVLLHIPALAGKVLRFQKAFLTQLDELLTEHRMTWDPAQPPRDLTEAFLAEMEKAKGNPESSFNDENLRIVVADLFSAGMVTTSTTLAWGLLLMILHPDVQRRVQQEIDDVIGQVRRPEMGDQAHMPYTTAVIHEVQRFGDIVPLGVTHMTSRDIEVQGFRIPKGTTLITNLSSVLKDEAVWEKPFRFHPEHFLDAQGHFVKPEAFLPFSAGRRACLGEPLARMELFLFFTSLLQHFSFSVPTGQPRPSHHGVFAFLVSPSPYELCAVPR
Outline: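 P450-Glo luminescent screen: recombinant CYP2D6 enzyme–proluciferin substrate mix preincubated with compound 10 min at room temperature, then NADPH regeneration added for 1 h at room temperature. Detection reagent added for 20 min; luciferin light read as relative luminescence units.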

[4] = biological target: Glutathione peroxidase 1 (Homo sapiens) (UniProt P07203); test: Primary qHTS Assay for Inhibitors of Recombinant Selenoprotein Glutathione Peroxidase 1 (GPX1) (AID 1845191); further: nearly all actives have a fitted effect of over 65% in size
Glutathione peroxidase 1 (Homo sapiens), sequence (P07203 whole entry, looked up): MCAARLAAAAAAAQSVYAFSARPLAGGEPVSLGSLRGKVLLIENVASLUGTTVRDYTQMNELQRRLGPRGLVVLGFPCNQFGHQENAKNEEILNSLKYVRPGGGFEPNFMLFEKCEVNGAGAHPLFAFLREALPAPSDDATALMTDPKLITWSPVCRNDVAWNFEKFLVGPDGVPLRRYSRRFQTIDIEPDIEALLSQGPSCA
Outline: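 GR-coupled assay: compounds preincubated 30 min at room temperature with GPX1, then reaction started with CHP; final 10 nM GPX1, 1 mM GSH, 0.5 mM CHP, 0.5 mM NADPH, 100 nM GR, 0.01% BSA, pH 7.5 Tris buffer. NADPH fluorescence (340/450 nm) read at 0 and 15 min.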

[5] = biological target: Phospholipid hydroperoxide glutathione peroxidase GPX4 (Homo sapiens) (UniProt P36969); test: Primary qHTS Assay for Inhibitors of Recombinant Selenoprotein Glutathione Peroxidase 4 (GPX4) (AID 1845192); further: nearly all actives have a fitted effect of over 65% in size
Phospholipid hydroperoxide glutathione peroxidase GPX4 (Homo sapiens), sequence (P36969 whole entry, looked up): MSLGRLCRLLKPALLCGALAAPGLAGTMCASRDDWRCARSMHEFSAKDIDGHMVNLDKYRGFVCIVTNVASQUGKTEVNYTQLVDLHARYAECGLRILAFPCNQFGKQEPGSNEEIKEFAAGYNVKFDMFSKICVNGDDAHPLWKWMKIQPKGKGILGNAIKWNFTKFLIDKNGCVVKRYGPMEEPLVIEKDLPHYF
Outline: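 GR-coupled assay: recombinant GPX4 preincubated 30 min with compound at room temperature; final 200 nM GPX4, 1 mM GSH, 0.5 mM cumene hydroperoxide, 0.5 mM NADPH, 100 nM GR, 0.01% BSA, pH 7.5 Tris. NADPH fluorescence (340/450 nm) read at 0 and 15 min.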

[6] = biological target: Luciferin 4-monooxygenase (Photinus pyralis) (UniProt P08659); test: Primary firefly luciferase (FLuc) qHTS assay for identification of artifact compounds. (AID 1845220); conditions: outcome: dose series up to 54.1 µM unless noted; further: nearly all actives have a fitted effect of over 60% in size
Outline: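 Titrated compounds were incubated 15 min at RT, protected from light, with luciferin and ATP at 10 uM; reaction started with 10 nM FLuc, luminescence imaged at 5 min, and concentration-response fitted by Hill equation.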

[7] = Primary fluorescence-based thiol-reactive (MSTI) qHTS assay for identification of artifact compounds. (AID 1845221);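 further: thiol-reactive compounds lower the probe fluorescence signal; nearly all actives have a fitted effect of over 65% in size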
Outline: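 Reactivity toward the thiol probe MSTI (4 uM) is scored by fluorescence at Ex/Em 525/598 nm after 1 h at room temperature. Acetyl-MSTI and MSTI define the activity scale.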

[8] = system: Nanoluciferase (engineered Oplophorus gracilirostris luciferase); test: Primary Nanoluciferase (NLuc) qHTS assay for identification of artifact compounds. (AID 1845222);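 further: NLuc secreted into diluted conditioned medium of S16 cells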
Outline: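 qHTS format, against NLuc in S16 cell-conditioned medium. Nano-Glo substrate 1:100 was added after 15 min at room temperature. Luminescence was taken after a further 5 min.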

C33A = test: Primary qHTS to identify gynecologic anti-cancer compounds using libraries of approved drugs and bioactive compounds (AID 1345084); conditions: Gynecologic cancer cell panel viability, ATPlite luminescence, 48 h; series mostly up to 57.5 µM; further: nearly all actives have a fitted effect of over 55% in size
Outline: (§1)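 Measured: luminescence after ATPlite addition (15 min, RT). Exposure: 48 h, 37 C, 5% CO2.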

CAOV3 = test: as above; conditions: Gynecologic cancer cell panel viability, ATPlite luminescence, 48 h; series mostly up to 57.5 µM
Outline: as §1

CASKI = test: as above; conditions: Gynecologic cancer cell panel viability, ATPlite luminescence, 48 h; series mostly up to 57.5 µM
Outline: as §1

Es-2 = test: as above; conditions: Gynecologic cancer cell panel viability, ATPlite luminescence, 48 h; series mostly up to 57.5 µM
Outline: as §1

HeLa = test: as above; conditions: Gynecologic cancer cell panel viability, ATPlite luminescence, 48 h; series mostly up to 57.5 µM
Outline: as §1

Hek293T = test: as above; conditions: Gynecologic cancer cell panel viability, ATPlite luminescence, 48 h, control line for the selectivity index; series mostly up to 57.5 µM
Outline: as §1

JEG-3 = test: as above; conditions: Gynecologic cancer cell panel viability, ATPlite luminescence, 48 h; series mostly up to 57.5 µM
Outline: as §1

OV90 = test: as above; conditions: Gynecologic cancer cell panel viability, ATPlite luminescence, 48 h; series mostly up to 57.5 µM
Outline: as §1

PA-1 = test: as above; conditions: Gynecologic cancer cell panel viability, ATPlite luminescence, 48 h; series mostly up to 57.5 µM
Outline: as §1

Tov-21-G = test: as above; conditions: Gynecologic cancer cell panel viability, ATPlite luminescence, 48 h; series mostly up to 57.5 µM
Outline: as §1

Tov112D = test: as above; conditions: Gynecologic cancer cell panel viability, ATPlite luminescence, 48 h; series mostly up to 57.5 µM
Outline: as §1

Measured: Potency

C[C@@H](CN1CCC(n2c(=O)[nH]c3cc(Br)ccc32)CC1)NC(=O)[C@@H]1C[C@H]1c1ccccc1
active: [1] 20.6 µM | [3] 13.5 µM
inactive: all other assays above
